DAX1 inh-1 – inhibitors of DAX1 repression of SF-1 activated StAR promoter. 1.1% of 370,000 active. inhibition, % at 6.8 µM. HEK293T StAR-luciferase reporter, SF-1/DAX-1 repression relief;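 active = inhibition above the mean over all tested compounds plus 3 SD, cut at about 3.6% in these data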;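 note: higher inhibition means more luminescence from relief of DAX-1 repression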
hcDAF-12 act – activates DAF-12 receptor from parasite H. contortus. HEK293 hcDAF-12 lit1-tk-luc reporter, luminescence; 0% DMSO, 100% Δ7-dafachronic acid. activation, % at 6.8 µM. 1.4% of 370,000 active. AID 652067;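 active = activation above the mean of all tested compounds plus 3 SD, cut at about 5.5% in these data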
DAX1 inh-2 – NR0B1 (DAX1) inhibition. P51843. HEK293 Gal4-DAX1 luciferase reporter, luminescence. inhibition, % at 6.75 µM. 0.99% of 340,000 active. AID 504766;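 active = inhibition above the mean over all tested compounds plus 3 SD, cut at about 4.2% in these data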;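 note: inhibition shows as a rise in luminescence from relieved DAX1 repression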
Target sequence (P51843 207-470 limits assumed): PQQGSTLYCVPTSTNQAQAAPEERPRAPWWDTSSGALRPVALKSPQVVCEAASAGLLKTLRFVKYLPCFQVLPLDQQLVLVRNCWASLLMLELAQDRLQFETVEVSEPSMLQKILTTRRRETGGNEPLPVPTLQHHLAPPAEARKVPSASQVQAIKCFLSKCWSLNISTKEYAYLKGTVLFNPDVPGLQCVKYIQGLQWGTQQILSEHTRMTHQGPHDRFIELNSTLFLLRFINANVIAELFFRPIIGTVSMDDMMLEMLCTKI
hgDAF12 agonist – agonists of H. glycines DAF-12 nuclear receptor. AID 687014. activation, % at 6.8 µM. 1.8% of 370,000 active. HEK293 GAL4-hgDAF12 UAS-luciferase reporter, agonist luminescence; normalized to butyrate control;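 active = activation above a cutoff set at the mean of all screened compounds plus 3 SD, cut at about 10% in these data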
ssDAF-12 act – activators of S. stercoralis DAF-12 nuclear receptor. HEK293 ssDAF-12/GRIP1 lit1-tk-luc reporter, luminescence; % of 3 µM dafachronic acid response. activation, % at 6.8 µM. 1% of 370,000 active;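 active = activation above the mean over all tested compounds plus 3 SD, cut at about 0.9% in these data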
hgDAF12 conf – confirmation of H. glycines DAF-12 agonists; activation, % at 6.8 µM; 80% of 3,300 active; shares compounds with hgDAF12 agonist; AID 743050; HEK293 GAL4-hgDAF12 luciferase reporter, agonist mode; percent of butyrate response;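 active = mean activation over triplicate wells above the hit cutoff derived from the earlier primary screen, cut at about 11% in these data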
LXR ag 2 – activates human LXR-beta, counter-screen for DAF-12 agonists; 3,300 tested, under 10 active; shares compounds with hgDAF12 agonist; activation, % at 6.8 µM; HEK293 Gal4-LXR luciferase reporter, 24 h;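 active = mean activation of the triplicate above a set limit carried over from the primary screen, none filed active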
Each line names hits and unclear results; the compound was inactive in the other large screens (follow-up assays come after a bar, where shown). Sampled rows, rich in hits. Any-hit rate of the full collection: about 4.1%.

CCc1ccc(NC(=O)CSc2ccccn2)cc1	hgDAF12 agonist 14 | hgDAF12 conf inactive | LXR ag 2 inactive
Nc1ccc(N2CCN(c3cccc(Cl)c3)CC2)cc1	none
COc1ccc(-c2cc3ccccc3n2CC(O)Cn2nc(C)cc2C)cc1 (stereo not given)	none
COC(=O)C1C(=O)c2c([nH]c(C(=O)OC3CCCCC3)c2C)CC1C (stereo not given)	DAX1 inh-2 5.3, hgDAF12 agonist 14.9 | hgDAF12 conf 11.9 | LXR ag 2 inactive
CC(CCN1CCC(C(O)(c2ccccc2)c2ccccc2)CC1)Oc1ccccc1C#N (stereo not given)	none (no result: DAX1 inh-2)
c1ccc(CNn2nnc3ccccc32)cc1	hgDAF12 agonist 14 (no result: DAX1 inh-2) | hgDAF12 conf 11 | LXR ag 2 inactive
N#CCCCc1cn(-c2nc3ccccc3s2)nn1	DAX1 inh-1 4.0, hgDAF12 agonist 14 (no result: DAX1 inh-2) | hgDAF12 conf 13 | LXR ag 2 inactive
CC1=NN(C(=O)c2ccc(C)o2)C(O)(c2ccccc2)C1 (stereo not given)	DAX1 inh-1 3.9, hgDAF12 agonist 16.6 | hgDAF12 conf inactive | LXR ag 2 inactive
C/C(=N\NC(=O)c1csc(C)c1C)c1ccc(C)s1	hgDAF12 agonist 13.5 | hgDAF12 conf 10.7 | LXR ag 2 inactive
CC(=NNc1ccc([N+](=O)[O-])cn1)c1ccccc1	hgDAF12 agonist 13 | hgDAF12 conf 16 | LXR ag 2 inactive
CC(C)CNC(=O)c1cccc(NC(=O)C(C)Oc2ccccc2)c1 (stereo not given)	none
COc1ccc(-c2cn3c(C)c(C(=O)NCCN4CCOCC4)sc3n2)cc1	none
O=C(/C=C/c1ccccc1)N1CCC(c2ccccc2)C1 (stereo not given)	hgDAF12 agonist 13 | hgDAF12 conf 16 | LXR ag 2 inactive
Cn1cc(Br)c(C(=O)NNC(=O)c2ccc(Br)cc2)n1	hgDAF12 agonist 13.9 | hgDAF12 conf inactive | LXR ag 2 inactive
Nc1nc(N)nc(-c2ccc(Cl)c(Cl)c2)n1	hgDAF12 agonist 21.3 | hgDAF12 conf 17.7 | LXR ag 2 inactive
Nc1nn(-c2ccccc2)c(N)c1N=Nc1cccc(F)c1	hcDAF-12 act 6.0, hgDAF12 agonist 18.8 (no result: DAX1 inh-2) | hgDAF12 conf 23.7 | LXR ag 2 inactive
Cc1ccc(-c2nn(-c3ccccc3)cc2C=O)o1	hgDAF12 agonist 13.4 | hgDAF12 conf inactive | LXR ag 2 inactive
C/C(=N/NC(=O)c1cc(C(C)C)[nH]n1)c1cccs1	hcDAF-12 act 6.1, hgDAF12 agonist 14 | hgDAF12 conf 16 | LXR ag 2 inactive
CS(=O)(=O)N1N=C(c2ccc(Br)cc2)CC1c1cccs1 (stereo not given)	hgDAF12 agonist 14 | hgDAF12 conf inactive | LXR ag 2 inactive
CCCN1C(=O)c2cc(C(=O)NC3CCCCCC3)ccc2C1O (stereo not given)	DAX1 inh-1 3.8, hgDAF12 agonist 17.6 | hgDAF12 conf 14.3 | LXR ag 2 inactive
COc1ccc(N2CCN(CCCNC(=O)Cn3c(=O)c4cccn4c4cccnc43)CC2)c(OC)c1	none (no result: DAX1 inh-1, DAX1 inh-2)
CCOc1ccc(C(=O)Nc2ccc3[nH]ncc3c2)cc1	hgDAF12 agonist 15.8 | hgDAF12 conf 14.9 | LXR ag 2 inactive
O=C1C(Nc2ccccc2)=C2CCCC=C2N1c1ccccc1	DAX1 inh-1 4.2, hgDAF12 agonist 14 | hgDAF12 conf inactive | LXR ag 2 inactive
Cc1ccc(NC(=O)c2noc3c2CCC3)cc1C	DAX1 inh-1 4.2, hgDAF12 agonist 19 | hgDAF12 conf 19 | LXR ag 2 inactive
CC(C1CC1)N(Cc1ccccc1)C(=S)Nc1ccccc1 (stereo not given)	none
CCOc1ccc(NC(=O)c2cccc(NC(=O)c3ccccc3)c2)cc1	none
Cc1cc(N(C)C)cc(C)c1N=Nc1cc[n+]([O-])cc1	none
C[C@@H]1CN([C@H](C)CO)C(=O)CCCn2cc(nn2)CO[C@H]1CN(C)C(=O)C1CC1	none
CNc1cncc(-c2ccc(CN(C)C)cc2)n1	DAX1 inh-1 4.0, hgDAF12 agonist 16 (no result: DAX1 inh-2) | hgDAF12 conf inactive | LXR ag 2 inactive
CCOc1ccc2nc(NC(=O)COC)sc2c1	DAX1 inh-1 4.5, hgDAF12 agonist 14.2 | hgDAF12 conf 16.5 | LXR ag 2 inactive
Cc1nnc(NC(=O)c2cccc(F)c2)s1	none
Cc1ccc(-c2nnc(CCC(=O)NCC3C4CC5CC(C4)CC3C5)o2)s1 (stereo not given)	hgDAF12 agonist 13.6 | hgDAF12 conf inactive | LXR ag 2 inactive
COc1ccccc1NC(=O)CSCC(N)=O	none
Cc1cc(C(=O)CN2C(=O)c3cccc(N)c3C2=O)c(C)n1Cc1cccs1	DAX1 inh-1 4.1, hcDAF-12 act 6.0, hgDAF12 agonist 15, ssDAF-12 act 1.0 | hgDAF12 conf 15 | LXR ag 2 inactive
Cc1cc(C)c2sc(N)nc2c1	hgDAF12 agonist 13.9 | hgDAF12 conf inactive | LXR ag 2 inactive
Cc1nc2ccccn2c1C(=O)Nc1ccc(Cl)cc1	none
C(=N\NC1=Nc2cccc3cccc1c23)/c1cccnc1	hgDAF12 agonist 16 | hgDAF12 conf 11 | LXR ag 2 inactive
CCOc1ccc2nc(NC(=O)NC3CCCCC3)sc2c1	none
C/C(=N\NC(=O)c1nn(C)cc1Br)c1cccc(NC(=O)c2ccncc2)c1	hgDAF12 agonist 17.9 | hgDAF12 conf inactive | LXR ag 2 inactive
Cc1ccccc1C(=O)N=c1sccn1C	none
Cc1c(C(=O)Nc2cccnc2)oc2ccc(Br)cc12	hgDAF12 agonist 14, ssDAF-12 act 1.7 | hgDAF12 conf 14 | LXR ag 2 inactive
COc1ccc(-n2c3c(c(=O)[nH]c2=O)C(NC(=O)c2ccncc2)(C(F)(F)F)C(=O)N3)cc1 (stereo not given)	none
Cc1ccnc(NC(=O)c2ccc(OCc3c(C)noc3C)cc2)c1	DAX1 inh-1 4.2, hgDAF12 agonist 13.6 | hgDAF12 conf inactive | LXR ag 2 inactive
CCOC(=O)C1=CN(Cc2ccco2)S(=O)(=O)N(C)C1c1ccc(F)c(Cl)c1 (stereo not given)	none
COc1ccccc1/C=C/CN1CCSCC1	hgDAF12 agonist 15.9 | hgDAF12 conf inactive | LXR ag 2 inactive
COc1ccc(OCc2cc(C(=O)N(C)CC3CCCCO3)no2)c(Cl)c1 (stereo not given)	none
CCc1cc2cc(C(=O)Nc3ccccc3F)sc2s1	hcDAF-12 act 6.4, hgDAF12 agonist 15 | hgDAF12 conf 18 | LXR ag 2 inactive
CCC(C)[C@H](NC(=O)N1CC(=O)Nc2ccccc21)C(=O)N[C@@H](C(=O)O)c1ccccc1 (stereo not given in full)	none
Cc1ccc(CCNC(=O)C2CCN(S(=O)(=O)c3ccc4c(c3)CCC(=O)N4)CC2)cc1	none
FC(F)(F)c1cnc(-c2cnc(-c3ccccn3)nc2)c(Cl)c1	DAX1 inh-1 4.4, hgDAF12 agonist 16.6 | hgDAF12 conf 13.7 | LXR ag 2 inactive

Source: PubChem BioAssay (The Scripps Research Institute Molecular Screening Center)
